Assay outcomes from PubChem.
Rows were chosen to be rich in hits. Some 18% of all compounds tested hit in one or more screens of this group.
IL1B secr inh: inflammasome signaling inhibition, IL-1 beta readout; activity change, % at 57.5 µM; actives 4.7% (n = 360,000); THP-1 LPS/ATP IL-1B secretion, AlphaLISA, 16 h; active compounds read low; AID 743279; in the data active = activity change below about -50%; inconclusive = mostly about -30% to -49%
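THP-1 cells pretreated 1 hr with compounds (up to 57.5 uM final), then stimulated with LPS (250 ng/mL final) plus ATP (1.25 mM final); secreted IL-1B measured by AlphaLISA after 16 hr, decreased signal indicating inhibition.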
CtBP-E1A inh: inhibitors of CtBP/E1A interaction; actives 0.49% (n = 340,000); AlphaScreen GST-E1A/His-CtBP binding, 1536-well; active compounds read low; activity change, % (no concentration beside the values); in the data active = activity change below about -65%; inconclusive = mostly about -30% to -63%
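Homogeneous bead-based format: GST-tagged E1A captured on glutathione donor beads, His-tagged CtBP on nickel acceptor beads; compounds precede bead addition by 2 h at 37 °C.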
TDP1 inh: blocks human tyrosyl-DNA phosphodiesterase 1; Q9NUW8; recombinant TDP1, AlphaScreen DNA substrate cleavage; Potency, µM (doses to about 130 µM), for inactives: at the highest dose activity change, negative = inhibition, hits mostly inhibitors; actives 0.28% (n = 350,000); also: potency is read from the fitted curve at half-maximal effect; nearly all actives have a fitted effect of over 40% in size
Target sequence (Q9NUW8 whole entry, looked up): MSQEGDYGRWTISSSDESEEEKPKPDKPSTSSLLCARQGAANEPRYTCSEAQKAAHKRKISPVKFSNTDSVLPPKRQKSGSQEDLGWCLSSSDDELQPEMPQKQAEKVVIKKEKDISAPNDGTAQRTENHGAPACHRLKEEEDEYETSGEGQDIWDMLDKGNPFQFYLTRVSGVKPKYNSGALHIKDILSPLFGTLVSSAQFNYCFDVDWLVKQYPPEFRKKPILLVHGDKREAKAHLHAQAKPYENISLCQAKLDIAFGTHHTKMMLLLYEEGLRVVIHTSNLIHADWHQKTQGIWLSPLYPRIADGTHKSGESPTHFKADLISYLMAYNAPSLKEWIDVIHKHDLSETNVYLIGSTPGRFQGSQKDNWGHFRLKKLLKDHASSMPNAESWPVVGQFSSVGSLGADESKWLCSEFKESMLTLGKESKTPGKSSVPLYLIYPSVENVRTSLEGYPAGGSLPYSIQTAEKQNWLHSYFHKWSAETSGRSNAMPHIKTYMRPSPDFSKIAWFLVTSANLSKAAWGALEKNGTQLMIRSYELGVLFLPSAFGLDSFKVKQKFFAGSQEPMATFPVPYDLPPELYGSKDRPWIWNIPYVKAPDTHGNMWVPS
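Here, a 5' biotin and 3' phosphotyrosine-FITC DNA oligonucleotide reports Tdp1 activity: intact substrate bridges AlphaScreen beads, while cleavage leaves a 3' phosphate and drops signal. All incubations at room temperature.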
TDP1 cell CPT: DT40-hTDP1 cell growth loss with CPT. AID 686979. chicken DT40 Tdp1-/-;hTDP1 cells + 20 nM CPT, ATP luminescence, 48 h. actives 12% (n = 420,000). Potency, µM (series often up to 46.2 µM), without a hit: at the highest dose activity change, negative = growth inhibition, hits mostly inhibitors; also: potency is read from the fitted curve at half-maximal effect; nearly all actives have a fitted effect of over 55% in size
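Chicken DT40 Tdp1-/- cells stably complemented with human TDP1 were seeded at 400 cells/well in medium containing 20 nM camptothecin, exposed to pin-transferred compounds, and grown at 37 °C for at least 48 hr. Viability was read as ATP luminescence.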
Six1-Eya2 inh: inhibitors of human Six1/Eya2 interaction | actives 0.56% (n = 360,000) | AlphaScreen GST-Six1/His-Eya2 binding, biochemical; active compounds read low | Q15475+O00167 | activity change, % (test concentration not listed) | AID 651725; in the data active = activity change below about -65%; inconclusive = mostly about -30% to -63%
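Homogeneous AlphaScreen proximity assay pairing GST-Six1 with His-tagged Eya2 (added as 5X mix: 250 nM and 500 nM) in 50 mM Tris pH 8.0, 300 mM NaCl, 1 mM TCEP. Glutathione donor and nickel acceptor beads; 1 h, 37 °C, dark.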
TDP1 cell noCPT: qHTS for Inhibitors of human tyrosyl-DNA phosphodiesterase 1 (TDP1): qHTS in cells in absence of CPT; DT40 Tdp1-/- hTDP1 cells, no CPT, ATP luminescence, 48 h; Potency, µM (series often up to 46.2 µM), for the others: top-dose activity change, negative = growth inhibition, usual class: inhibitors; actives 15% (n = 420,000); AID 686978, 2013; also: potency is read from the fitted curve at half-maximal effect; nearly all actives have a fitted effect of over 55% in size
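DT40 Tdp1-/-;hTDP1 cells, no CPT (DMSO vehicle only), 400 cells/well; compounds pin-transferred; ≥48 hr, 37 °C; CellTiter-Glo 30 min RT dark, luminescence read.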
The depositor's hits bear a star; ? = inconclusive; / = no result shown; [ ] = another dose, or the depositor's remark. Unless noted, calls follow the shape of the dose curve; as a rule, active = well fitted curve in the direction sought with a large enough effect; inconclusive = small, poorly fitted or top-dose-only effect, or another doubt; inactive = no such curve, though single readings can be large; an effect the other way counts as inactive or inconclusive. % is scaled to controls: 0 for no effect and ±100 for the full control effect.

SMILES	IL1B secr inh	CtBP-E1A inh	TDP1 inh	TDP1 cell CPT	Six1-Eya2 inh	TDP1 cell noCPT
CCn1c2ccccc2c2cc(NC(C)=O)ccc21	11	-1	4%	15%	-3	1%
CCC(C(=O)Nc1cccc(C#N)c1)n1c(=O)c(-c2ccccc2NC(C)=O)nc2ccccc21 (configuration not stated)	/	/	9%	23µM*	/	13µM*
CCc1ccc(NC(=O)Cn2nnc(C(=O)Nc3cc(C)ccc3OC)c2N)cc1	/	/	2%	-29%	/	-28%
Cc1ccc(-c2nc3ccccc3n2C(C)C(=O)NC(C)(C)C)cc1 (configuration not stated)	3	-3	/	9%	4	-17%
COc1ccccc1-c1nccc(NCc2cccc(C)c2)n1	/	/	11%[56.1 µM]	16µM*	/	10µM*
O=C(COC(=O)/C=C/c1ccc(S(=O)(=O)N2CCOCC2)cc1)NC1CCCCCCC1	-9	-9	3%	-8%	3	-6%
COc1cc(C(CCN2CCCCC2)c2c(OC)cc(OC)c3c(-c4ccccc4)cc(=O)oc23)cc(OC)c1OC (configuration not stated)	?	-26	8%	18µM*	?	?
CC(c1ccco1)N(C(=O)c1ccccc1NS(=O)(=O)c1ccc(Cl)c([N+](=O)[O-])c1)c1ccccn1 (configuration not stated)	-86*	21	8%	?	-10	?
O=C(CSCC(=O)N1CCOCC1)Nc1nc(-c2ccc3c(c2)OCO3)cs1	-22	?	1%	-29%	-21	-28%
Cc1ccc(N=Cc2ccc(N(C)C)cc2)cc1	-14	7	7%	-2%	3	2%
C=CCN(CC=C)S(=O)(=O)c1ccc(NC(=S)NC(=O)Cc2ccc(OC)cc2)cc1	8	-3	3%	?	-1	21µM*
Cc1ccc(OCc2ccoc2C(=O)O)cc1C	36	4	50µM*	-3%	-6	-4%
CCc1ccccc1NC(=O)Nc1cc(C(=O)NCc2ccccc2OC)ccc1N1CCCC1	/	/	1%	15µM*	/	?
O=C(NC(=S)Nc1cccnc1)c1ccccc1	1	-4	0%	-9%	2	-19%
Cc1ccc(C)c(NC(=O)CSc2nc3nccnc3c(=O)n2CCc2c[nH]c3ccccc23)c1	/	/	5%	12µM*	/	12µM*
CCC(=O)Nc1ccc(NCc2ccc(-c3ccccc3)cc2)cc1	?	3	7%	-7%	-24	?
CCCN(CC(=O)Nc1ccccc1C)C(=O)/C=C/c1ccc(OCC)c(OC)c1	-18	-13	-2%	?	-6	-20%
CCCCc1c(C)c2ccc(OC)c(/C(C)=N\O)c2oc1=O	?	-18	4%	?	-1	18µM*
CCN(CC(=O)Nc1cc(S(=O)(=O)N2CCCCC2)ccc1C)Cc1ccccc1	-14	0	-8%	21µM*	-4	18µM*
COC(=O)[C@@]1(Cc2ccc(F)cc2)[C@H]2c3cc(C(=O)N(C)C)n(Cc4ccc(C)o4)c3C[C@H]2CN1C(=O)c1ccccc1	-24	-3	12%	16µM*	-16	21µM*
O=C(Nc1cccc(Cl)c1)c1ccc2nc(Cc3ccccc3)oc2c1	/	/	3%	21µM*	/	21µM*
Cc1cc2ccccn2c1C(=S)NC(=O)c1ccccc1	-13	?	10%	?	?	?
CCOc1ccc(/C=N/O)cc1	9	/	7%	4%	5	1%
O=C(Nc1ccc2ccccc2n1)Nc1ccccc1F	52	5	/	-3%	1	2%
CCc1ccc(-c2cn3c(n2)sc2cc(C(=O)NC4CCCCCC4)ccc23)cc1	/	/	3%	12µM*	/	10µM*
Cc1ccc(NC(=O)CCc2ccccc2)cc1S(=O)(=O)N1CCOCC1	29	-2	-2%	-29%	2	?
CC1=C2C3OC(=O)C(C)C3CCC2(C)C=C(Br)C1=O (configuration not stated)	-13	-5	/	-11%	3	21µM*
CC(C)c1ccc(CN(C(=O)/C=C/c2ccco2)C2CCS(=O)(=O)C2)cc1 (configuration not stated)	-86*	-5	1%	?	1	?
COc1cc(/C=C/C(=O)N2CCC=CC2=O)cc(OC)c1OC	-103*	-2	-3%[56.1 µM]	2.1µM*	-7	1.8µM*
C[C@@H]1CN(Cc2nc(Cc3ccccc3F)no2)C[C@H](C)O1	18	8	-3%	13%	5	-1%
